# Source: ChEMBL document CHEMBL2218924, “A broad activity screen in support of a chemogenomic map for kinase signalling research and drug discovery” (Biochem J, 2013)
# Legend:
# [1] = biological target: T1, Ephrin type-B receptor 1 (Homo sapiens) (UniProt P54762); settings: at 1 µM
# T1 sequence (whole entry): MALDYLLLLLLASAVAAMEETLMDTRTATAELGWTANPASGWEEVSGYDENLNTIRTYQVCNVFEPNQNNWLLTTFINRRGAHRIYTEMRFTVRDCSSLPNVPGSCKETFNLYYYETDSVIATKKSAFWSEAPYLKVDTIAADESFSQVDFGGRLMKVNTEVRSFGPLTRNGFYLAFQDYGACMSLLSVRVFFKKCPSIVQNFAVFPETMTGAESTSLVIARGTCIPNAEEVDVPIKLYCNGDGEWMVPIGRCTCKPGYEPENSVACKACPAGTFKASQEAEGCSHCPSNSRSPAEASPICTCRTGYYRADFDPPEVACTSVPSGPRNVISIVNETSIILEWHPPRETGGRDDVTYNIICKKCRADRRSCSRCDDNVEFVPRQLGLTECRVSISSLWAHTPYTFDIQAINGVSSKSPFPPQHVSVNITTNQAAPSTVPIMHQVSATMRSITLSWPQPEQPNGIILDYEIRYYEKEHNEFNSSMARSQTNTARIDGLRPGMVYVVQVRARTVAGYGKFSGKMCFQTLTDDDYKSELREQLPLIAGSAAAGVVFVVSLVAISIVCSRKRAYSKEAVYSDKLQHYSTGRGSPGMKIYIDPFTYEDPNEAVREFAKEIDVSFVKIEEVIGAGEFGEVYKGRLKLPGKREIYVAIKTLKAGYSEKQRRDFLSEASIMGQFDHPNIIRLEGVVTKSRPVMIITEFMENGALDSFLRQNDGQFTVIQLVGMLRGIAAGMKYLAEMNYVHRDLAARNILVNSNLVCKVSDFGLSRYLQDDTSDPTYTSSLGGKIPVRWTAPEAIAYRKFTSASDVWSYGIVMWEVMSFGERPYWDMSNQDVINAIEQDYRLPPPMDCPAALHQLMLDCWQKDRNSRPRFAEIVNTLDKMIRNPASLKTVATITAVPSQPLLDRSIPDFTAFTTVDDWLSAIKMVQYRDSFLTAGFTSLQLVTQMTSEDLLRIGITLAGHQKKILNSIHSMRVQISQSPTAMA
# [2] = biological target: T1, Ephrin type-B receptor 1 (Homo sapiens); settings: at 10 µM
# [3] = biological target: T2, Ephrin type-B receptor 2 (Homo sapiens) (UniProt P29323); settings: at 1 µM
# T2 sequence (whole entry): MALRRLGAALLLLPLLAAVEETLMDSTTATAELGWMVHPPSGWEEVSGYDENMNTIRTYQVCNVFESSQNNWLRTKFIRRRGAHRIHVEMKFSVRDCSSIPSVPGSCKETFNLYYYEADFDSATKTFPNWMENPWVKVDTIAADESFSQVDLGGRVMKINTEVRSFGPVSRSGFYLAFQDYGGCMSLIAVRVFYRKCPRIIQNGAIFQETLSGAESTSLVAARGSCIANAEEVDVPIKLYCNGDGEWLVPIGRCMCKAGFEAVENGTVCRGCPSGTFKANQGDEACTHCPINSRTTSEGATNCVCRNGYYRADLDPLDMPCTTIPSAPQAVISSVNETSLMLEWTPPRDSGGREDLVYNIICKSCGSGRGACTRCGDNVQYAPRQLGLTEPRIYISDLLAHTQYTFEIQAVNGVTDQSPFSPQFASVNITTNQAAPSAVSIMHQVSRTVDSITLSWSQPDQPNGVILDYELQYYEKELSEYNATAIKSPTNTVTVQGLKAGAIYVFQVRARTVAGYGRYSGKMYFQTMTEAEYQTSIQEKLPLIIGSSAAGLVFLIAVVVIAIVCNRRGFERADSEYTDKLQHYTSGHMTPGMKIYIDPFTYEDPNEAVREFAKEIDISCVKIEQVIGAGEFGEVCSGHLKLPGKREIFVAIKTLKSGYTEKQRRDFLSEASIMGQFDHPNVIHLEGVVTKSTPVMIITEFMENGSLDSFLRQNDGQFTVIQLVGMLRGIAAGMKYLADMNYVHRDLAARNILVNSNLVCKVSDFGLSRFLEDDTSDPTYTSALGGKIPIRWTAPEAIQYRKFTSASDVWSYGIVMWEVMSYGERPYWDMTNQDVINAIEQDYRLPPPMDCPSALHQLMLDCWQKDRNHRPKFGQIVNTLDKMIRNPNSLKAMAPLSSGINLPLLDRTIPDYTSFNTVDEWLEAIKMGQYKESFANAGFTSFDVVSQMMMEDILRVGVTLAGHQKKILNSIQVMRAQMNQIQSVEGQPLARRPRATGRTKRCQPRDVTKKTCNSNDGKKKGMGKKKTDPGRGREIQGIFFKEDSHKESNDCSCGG
# [4] = biological target: T2, Ephrin type-B receptor 2 (Homo sapiens); settings: at 10 µM
# [5] = biological target: T3, Ephrin type-B receptor 3 (Homo sapiens) (UniProt P54753); settings: at 1 µM
# T3 sequence (whole entry): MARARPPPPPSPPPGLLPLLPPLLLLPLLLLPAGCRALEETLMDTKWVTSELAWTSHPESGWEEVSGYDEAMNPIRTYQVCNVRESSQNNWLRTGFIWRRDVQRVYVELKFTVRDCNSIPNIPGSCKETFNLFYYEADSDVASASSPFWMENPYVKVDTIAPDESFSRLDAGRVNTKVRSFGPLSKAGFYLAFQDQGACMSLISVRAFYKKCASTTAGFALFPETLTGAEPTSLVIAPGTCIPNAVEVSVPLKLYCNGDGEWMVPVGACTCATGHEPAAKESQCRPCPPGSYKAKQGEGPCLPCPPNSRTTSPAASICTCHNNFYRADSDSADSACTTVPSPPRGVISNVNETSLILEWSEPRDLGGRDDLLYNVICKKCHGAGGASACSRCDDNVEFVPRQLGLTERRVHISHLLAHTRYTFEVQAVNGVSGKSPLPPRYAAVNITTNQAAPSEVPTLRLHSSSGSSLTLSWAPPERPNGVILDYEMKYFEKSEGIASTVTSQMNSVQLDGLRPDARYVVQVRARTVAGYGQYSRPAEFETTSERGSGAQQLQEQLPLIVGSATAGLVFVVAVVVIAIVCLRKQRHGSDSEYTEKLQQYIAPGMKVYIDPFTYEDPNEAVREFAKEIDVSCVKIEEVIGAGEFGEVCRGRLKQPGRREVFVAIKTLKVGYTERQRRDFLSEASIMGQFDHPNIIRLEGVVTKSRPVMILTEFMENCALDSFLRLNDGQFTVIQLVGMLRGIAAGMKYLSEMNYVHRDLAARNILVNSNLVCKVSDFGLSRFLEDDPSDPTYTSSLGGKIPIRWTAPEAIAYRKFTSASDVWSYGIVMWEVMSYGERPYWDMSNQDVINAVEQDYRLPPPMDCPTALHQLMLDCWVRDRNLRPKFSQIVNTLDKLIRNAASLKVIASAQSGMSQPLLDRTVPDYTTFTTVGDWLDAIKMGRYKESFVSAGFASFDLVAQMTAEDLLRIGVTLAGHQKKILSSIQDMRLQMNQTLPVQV
# [6] = biological target: T4, Ephrin type-B receptor 4 (Homo sapiens) (UniProt P54760); settings: at 1 µM
# T4 sequence (whole entry): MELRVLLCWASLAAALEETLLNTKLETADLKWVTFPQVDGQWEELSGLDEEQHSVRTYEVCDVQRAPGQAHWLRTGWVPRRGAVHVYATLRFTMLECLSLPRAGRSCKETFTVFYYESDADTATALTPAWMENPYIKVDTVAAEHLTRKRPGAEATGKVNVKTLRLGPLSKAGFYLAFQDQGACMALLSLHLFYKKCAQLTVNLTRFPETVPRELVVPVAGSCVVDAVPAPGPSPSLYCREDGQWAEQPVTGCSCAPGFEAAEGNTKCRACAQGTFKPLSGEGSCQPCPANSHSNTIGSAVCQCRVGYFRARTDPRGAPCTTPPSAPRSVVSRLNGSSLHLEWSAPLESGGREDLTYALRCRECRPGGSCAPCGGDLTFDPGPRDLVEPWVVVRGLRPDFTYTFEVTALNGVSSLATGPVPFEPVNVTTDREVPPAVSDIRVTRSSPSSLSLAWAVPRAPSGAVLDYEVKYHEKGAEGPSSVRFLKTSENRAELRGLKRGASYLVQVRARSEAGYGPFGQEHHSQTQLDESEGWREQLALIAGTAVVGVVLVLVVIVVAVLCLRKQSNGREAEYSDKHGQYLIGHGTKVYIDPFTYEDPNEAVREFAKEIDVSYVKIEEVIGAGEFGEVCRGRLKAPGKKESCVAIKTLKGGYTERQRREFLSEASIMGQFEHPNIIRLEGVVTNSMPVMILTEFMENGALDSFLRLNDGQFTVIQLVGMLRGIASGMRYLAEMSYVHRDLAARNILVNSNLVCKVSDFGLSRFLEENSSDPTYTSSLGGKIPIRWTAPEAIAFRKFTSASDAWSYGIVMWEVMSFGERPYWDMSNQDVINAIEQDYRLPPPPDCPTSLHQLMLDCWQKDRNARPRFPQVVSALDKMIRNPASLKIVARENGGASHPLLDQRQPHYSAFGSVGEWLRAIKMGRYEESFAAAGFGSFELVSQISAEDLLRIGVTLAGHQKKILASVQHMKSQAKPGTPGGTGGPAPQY
# [7] = biological target: T4, Ephrin type-B receptor 4 (Homo sapiens); settings: at 10 µM
# [8] = biological target: Receptor tyrosine-protein kinase erbB-4 (Homo sapiens) (UniProt Q15303); settings: at 1 µM
# [9] = biological target: Receptor tyrosine-protein kinase erbB-4 (Homo sapiens) (UniProt Q15303); settings: at 10 µM
# [10] = biological target: Focal adhesion kinase 1 (Homo sapiens) (UniProt Q05397); settings: at 1 µM
# Sequence of Focal adhesion kinase 1 (Homo sapiens) (Q05397 2-1052 limits assumed): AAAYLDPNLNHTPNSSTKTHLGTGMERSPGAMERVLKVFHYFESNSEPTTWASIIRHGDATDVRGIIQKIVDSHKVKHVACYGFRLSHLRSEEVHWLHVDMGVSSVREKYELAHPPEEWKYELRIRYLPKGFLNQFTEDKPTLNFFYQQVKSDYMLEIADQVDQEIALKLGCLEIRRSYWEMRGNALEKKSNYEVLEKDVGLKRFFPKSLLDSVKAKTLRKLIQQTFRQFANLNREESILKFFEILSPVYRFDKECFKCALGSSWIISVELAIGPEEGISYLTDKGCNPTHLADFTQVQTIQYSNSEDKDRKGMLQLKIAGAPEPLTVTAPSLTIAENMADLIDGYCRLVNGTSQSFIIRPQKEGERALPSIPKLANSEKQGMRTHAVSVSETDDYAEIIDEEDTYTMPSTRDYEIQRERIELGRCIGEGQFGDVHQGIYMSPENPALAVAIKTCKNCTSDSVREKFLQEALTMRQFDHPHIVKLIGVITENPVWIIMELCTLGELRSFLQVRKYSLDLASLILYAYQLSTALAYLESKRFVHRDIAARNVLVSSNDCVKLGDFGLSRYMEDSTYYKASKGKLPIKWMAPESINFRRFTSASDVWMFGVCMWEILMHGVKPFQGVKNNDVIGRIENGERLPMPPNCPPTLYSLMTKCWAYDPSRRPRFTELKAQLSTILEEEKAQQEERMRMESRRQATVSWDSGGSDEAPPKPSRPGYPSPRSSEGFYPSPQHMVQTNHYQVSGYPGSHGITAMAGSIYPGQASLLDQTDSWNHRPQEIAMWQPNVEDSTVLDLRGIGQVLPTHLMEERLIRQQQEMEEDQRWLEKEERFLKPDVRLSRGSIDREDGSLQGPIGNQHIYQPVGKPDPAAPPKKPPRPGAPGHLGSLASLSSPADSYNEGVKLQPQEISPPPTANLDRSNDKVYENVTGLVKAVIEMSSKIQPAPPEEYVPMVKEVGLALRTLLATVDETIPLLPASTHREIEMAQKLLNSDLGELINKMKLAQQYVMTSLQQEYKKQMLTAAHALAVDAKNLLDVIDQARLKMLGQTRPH
# Sequence of Receptor tyrosine-protein kinase erbB-4 (Homo sapiens) (Q15303 whole entry): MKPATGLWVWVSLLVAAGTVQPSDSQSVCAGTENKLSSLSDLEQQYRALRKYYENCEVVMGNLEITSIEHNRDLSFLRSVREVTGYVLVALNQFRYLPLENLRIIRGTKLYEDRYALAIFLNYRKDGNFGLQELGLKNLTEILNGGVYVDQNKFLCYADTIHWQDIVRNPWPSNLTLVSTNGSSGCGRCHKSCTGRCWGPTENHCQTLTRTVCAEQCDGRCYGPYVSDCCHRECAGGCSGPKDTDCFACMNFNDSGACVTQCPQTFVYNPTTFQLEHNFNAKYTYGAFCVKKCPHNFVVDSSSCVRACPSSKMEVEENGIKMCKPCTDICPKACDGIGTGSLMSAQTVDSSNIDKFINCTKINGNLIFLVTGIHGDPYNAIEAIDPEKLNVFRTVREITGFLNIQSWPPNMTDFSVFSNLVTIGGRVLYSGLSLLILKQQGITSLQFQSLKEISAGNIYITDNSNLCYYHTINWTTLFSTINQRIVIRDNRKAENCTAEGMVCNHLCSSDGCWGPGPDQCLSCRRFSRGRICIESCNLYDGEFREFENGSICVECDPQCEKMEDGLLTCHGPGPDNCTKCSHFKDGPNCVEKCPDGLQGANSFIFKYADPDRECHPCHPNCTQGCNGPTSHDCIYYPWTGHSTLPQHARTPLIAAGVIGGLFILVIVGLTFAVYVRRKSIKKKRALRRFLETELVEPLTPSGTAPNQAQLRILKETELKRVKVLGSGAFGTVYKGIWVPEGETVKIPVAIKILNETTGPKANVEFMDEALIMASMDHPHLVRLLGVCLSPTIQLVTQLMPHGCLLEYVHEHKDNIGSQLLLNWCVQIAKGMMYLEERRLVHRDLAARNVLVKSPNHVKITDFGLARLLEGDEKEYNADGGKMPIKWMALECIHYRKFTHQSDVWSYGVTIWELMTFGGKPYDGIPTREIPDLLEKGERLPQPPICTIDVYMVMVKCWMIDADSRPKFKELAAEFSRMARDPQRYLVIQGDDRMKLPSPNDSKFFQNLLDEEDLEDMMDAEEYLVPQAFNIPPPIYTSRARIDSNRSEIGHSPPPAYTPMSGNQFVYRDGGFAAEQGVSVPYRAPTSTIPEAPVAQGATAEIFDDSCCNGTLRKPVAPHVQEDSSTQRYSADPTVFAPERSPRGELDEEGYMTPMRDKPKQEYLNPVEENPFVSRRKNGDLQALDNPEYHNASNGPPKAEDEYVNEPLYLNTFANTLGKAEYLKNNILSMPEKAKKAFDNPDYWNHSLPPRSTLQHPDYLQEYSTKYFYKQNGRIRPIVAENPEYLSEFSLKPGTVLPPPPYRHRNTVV
structure (smiles),measurement,setting,value
CC(C)n1cnc2/c(=N/c3cccc(Cl)c3)nc(NCCO)[nH]c21,residual activity,[1],81%
same,residual activity,[2],20%
same,residual activity,[3],102%
same,residual activity,[4],35%
same,residual activity,[5],108% (inactive)
same,residual activity,[6],67%
same,residual activity,[7],22%
same,residual activity,[8],94%
same,residual activity,[9],107%
same,residual activity,[10],46%
